Laboratory results: PubChem BioAssay (Tox21)
Results filed as inconclusive are left out. Activity calls are given as the source filed them. Unless noted, calls come from the whole dose curve; as a rule, active = well fitted curve in the direction sought with a large enough effect in the repeat runs; inconclusive = weak or mixed curves; inactive = no such curve, though single readings can be large; an effect the other way counts as inactive or inconclusive.

Assays:
[1] = qHTS assay to identify aromatase inhibitors - cell viability counter screen (AID 743084);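 note: cells stimulated with testosterone during compound exposure; nearly all actives have a fitted effect of over 55% in size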
[2] = biological target: Aryl hydrocarbon receptor (Homo sapiens) (UniProt P35869); assay: qHTS assay to identify small molecule that activate the aryl hydrocarbon receptor (AhR) signaling pathway (AID 743085);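 note: HG2L7.5c1 human HepG2 liver cells with stably integrated DRE-driven firefly reporter; series mostly up to about 70 µM; nearly all actives have a fitted effect of over 15% in size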
Procedure, shortened: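 Compounds were tested in HepG2 hepatocellular carcinoma cells harbouring a stably integrated luciferase gene under control of 20 DREs. Increased reporter signal after 24 h treatment at 37C was taken as AhR activation.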

[3] = qHTS assay to identify small molecule that activate the aryl hydrocarbon receptor (AhR) signaling pathway - cell viability counter screen (AID 743086);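 note: HepG2 liver cells carrying the AhR DRE luciferase reporter; series mostly up to about 70 µM; nearly all actives have a fitted effect of over 45% in size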
Procedure, shortened: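 HepG2-AhR-luc (HG2L7.5c1) cells, 4000/well, treated 24 h at 37 C with compound; viability measured as CellTiter-Fluor fluorescence after 30 min in the same wells as the luciferase read.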

[4] = biological target: Peroxisome proliferator-activated receptor gamma (Homo sapiens) (UniProt P37231); assay: qHTS assay to identify small molecule agonists of the peroxisome proliferator-activated receptor gamma (PPARg) signaling pathway (AID 743094; active = well fitted activation curve with a large enough effect in the signal ratio in the repeat runs, not every such curve was filed as active; the % refers to the signal ratio)
Procedure, shortened: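 Cell-based bla reporter, HEK293H background, PPARg-driven UAS. Pre-incubation 5 h, 37C, 5% CO2. Compound 17 h, 37C. Substrate 1 h RT; fluorescence.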

[5] = biological target: Peroxisome proliferator-activated receptor gamma (Homo sapiens) (UniProt P37231); assay: qHTS assay to identify small molecule antagonists of the peroxisome proliferator-activated receptor gamma (PPARg) signaling pathway (AID 743191; calls by dose curve; note: series mostly up to about 63 µM; nearly all actives have a fitted effect of over 30% in size)
Procedure, shortened: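 GeneBLAzer PPARg UAS-bla HEK293H cells, 5 h post-plating, exposed to compounds 17 h at 37C. LiveBLAzer B/G FRET substrate added for 1 h at room temperature; beta-lactamase reporter read by fluorescence intensity.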

[6] = qHTS assay to identify small molecule antagonists of the peroxisome proliferator-activated receptor gamma (PPARg) signaling pathway - cell viability counter screen (AID 743194); note: nearly all actives have a fitted effect of over 55% in size
Procedure, shortened: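 Cytotoxicity counter screen in PPARg-bla HEK293H cells, same wells as reporter assay. Compounds plus 50 nM rosiglitazone (final) for 17 h at 37 C, then viability read by CellTiter-Glo luminescence.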

[7] = qHTS assay for small molecule agonists of the antioxidant response element (ARE) signaling pathway (AID 743202; active = well fitted activation curve with a large enough effect in the signal ratio in the repeat runs, not every such curve was filed as active; the % refers to the signal ratio)
Procedure, shortened: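 HepG2 ARE-bla reporter line, 2,000 cells/well; 5 h preincubation 37 C/5% CO2; compound (DMSO) 16 h 37 C; B/G FRET substrate 2 h RT; fluorescence intensity.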

[8] = qHTS assay for small molecule agonists of the antioxidant response element (ARE) signaling pathway - cell viability counter screen (AID 743203; calls by dose curve; note: nearly all actives have a fitted effect of over 55% in size)
Procedure, shortened: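 Measured in the same wells as the beta-lactamase ARE reporter, this read-out is CellTiter-Glo luminescence from HepG2 ARE-bla cells given compounds for 16 hrs.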

[9] = qHTS assay for small molecule activators of the heat shock response signaling pathway - cell viability counter screen (AID 743209); note: nearly all actives have a fitted effect of over 50% in size
Procedure, shortened: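 Same-well multiplex: after 2.5 h room-temperature incubation with LiveBLAzer B/G substrate and fluorescence reading, CellTiter-Glo reagent was added to HSE-bla HeLa cells that had received compound for 5 h at 37 C; luminescence read after 30 min.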

[10] = qHTS assay for small molecule activators of the heat shock response signaling pathway (AID 743210; active = well fitted activation curve with a large enough effect in the signal ratio in the repeat runs, with a control signal flat, not every such curve was filed as active; the % refers to the signal ratio;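 note: HeLa cells with beta-lactamase reporter driven by heat shock elements; series mostly up to about 63 µM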)
Procedure, shortened: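 Beta-lactamase reporter read-out: FRET substrate fluorescence after 2.5 h at RT, following 5 h compound treatment at 37 C of HeLa cells carrying HSE-driven bla reporter; quantitative HTS format.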

[11] = qHTS assay to identify small molecule agonists of the peroxisome proliferator-activated receptor delta (PPARd) signaling pathway - cell viability counter screen (AID 743211); note: nearly all actives have a fitted effect of over 55% in size
Procedure, shortened: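 Counter screen for cytotoxicity run in parallel with the PPARd reporter screen. Beta-lactamase reporter HEK293H cells exposed to compounds 17 h; ATP-based CellTiter-Glo luminescence quantified viability.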

[12] = qHTS assay to identify small molecule antagonists of the peroxisome proliferator-activated receptor delta (PPARd) signaling pathway - cell viability counter screen (AID 743213); note: nearly all actives have a fitted effect of over 50% in size
Procedure, shortened: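 PPARd-bla HEK293H cells were treated with compounds plus agonist L165041 (300 nM final) for 17 h at 37 C. Viability was then read in the same wells by CellTiter-Glo luminescence after 30 min at room temperature.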

[13] = qHTS assay to identify small molecule agonists of the farnesoid-X-receptor (FXR) signaling pathway - cell viability counter screen (AID 743218); note: nearly all actives have a fitted effect of over 45% in size
Procedure, shortened: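 Readout: CellTiter-Glo luminescence, 30 min RT, multiplexed after the FXR-bla FRET reading. HEK 293T FXR-UAS-bla cells received compound 5 h post-plating and were incubated 16 h at 37 C.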

[14] = qHTS assay to identify small molecule antagonists of the farnesoid-X-receptor (FXR) signaling pathway - cell viability counter screen (AID 743221; active = well fitted cell-killing curve with a large enough effect in the repeat runs, not every such curve was filed as active; note: nearly all actives have a fitted effect of over 50% in size)
Procedure, shortened: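 Multiplexed counter screen: viability of FXR-bla HEK 293T cells under agonist stimulation by chenodeoxycholic acid (50 uM, final) and test compound for 16 h at 37 C, measured by CellTiter-Glo luminescence in the reporter wells.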

[15] = biological target: Peroxisome proliferator-activated receptor delta (Homo sapiens) (UniProt Q03181); assay: qHTS assay to identify small molecule agonists of the peroxisome proliferator-activated receptor delta (PPARd) signaling pathway (AID 743212; calls by dose curve)
Procedure, shortened: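 Read-out: beta-lactamase FRET fluorescence after 2 h room-temperature incubation with LiveBLAzer B/G substrate. Cells were HEK293H carrying a UAS-bla reporter for PPARd, treated at 37 C with DMSO-dissolved compounds.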

[16] = biological target: Peroxisome proliferator-activated receptor delta (Homo sapiens) (UniProt Q03181); assay: qHTS assay to identify small molecule antagonists of the peroxisome proliferator-activated receptor delta (PPARd) signaling pathway (AID 743215; active = well fitted inhibition curve with a large enough effect in the signal ratio in the repeat runs, not every such curve was filed as active; the % refers to the signal ratio;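 note: cells stimulated with agonist L165041 at 300 nM final during compound exposure; series mostly up to about 62 µM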)
Procedure, shortened: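 Fluorescence from cleaved LiveBLAzer B/G FRET substrate (2 h, room temperature) reports PPARd-driven beta-lactamase in HEK293H UAS-bla cells. Cells had been treated 17 h at 37 C with compound plus 300 nM final L165041.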

[17] = biological target: Bile acid receptor (Homo sapiens) (UniProt Q96RI1); assay: qHTS assay to identify small molecule antagonists of the farnesoid-X-receptor (FXR) signaling pathway (AID 743217; active = well fitted inhibition curve with a large enough effect in the signal ratio in the repeat runs, not every such curve was filed as active; the % refers to the signal ratio)
Procedure, shortened: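 FRET fluorescence after 2 h room-temperature LiveBLAzer loading gives the readout. Prior step: FXR-bla HEK 293T cells, seeded and incubated 5 h, received test compounds plus 50 uM final CDCA for 16 h at 37 °C.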

[18] = biological target: Bile acid receptor (Homo sapiens) (UniProt Q96RI1); assay: qHTS assay to identify small molecule agonists of the farnesoid-X-receptor (FXR) signaling pathway (AID 743220; active = well fitted activation curve with a large enough effect in the signal ratio in the repeat runs, not every such curve was filed as active; the % refers to the signal ratio)
Procedure, shortened: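 FXR-UAS-bla HEK 293T cells carrying a UAS-driven beta-lactamase reporter were plated for 5 h at 37C/5% CO2, then exposed to DMSO-dissolved Tox21 10K compounds for 16 h at 37C. A LiveBLAzer B/G FRET substrate was loaded for 2 h at room temperature before fluorescence reading.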

[19] = biological target: Vitamin D3 receptor (Homo sapiens) (UniProt P11473); assay: qHTS assay to identify small molecule agonists of the vitamin D receptor (VDR) signaling pathway (AID 743222; calls by dose curve)
Procedure, shortened: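 Following 4 h attachment at 37C, VDR-bla cells (2,000 per well) received DMSO-dissolved compounds or controls. After 16 h incubation, LiveBLAzer B/G FRET substrate was added and fluorescence read 2 h later at room temperature.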

[20] = biological target: Vitamin D3 receptor (Homo sapiens) (UniProt P11473); assay: qHTS assay to identify small molecule antagonists of the vitamin D receptor (VDR) signaling pathway (AID 743223; active = well fitted inhibition curve with a large enough effect in the signal ratio in the repeat runs, not every such curve was filed as active; the % refers to the signal ratio)
Procedure, shortened: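 Cells carrying a VDR-driven beta-lactamase reporter (VDR-bla) were co-treated with compound and 3 nM final 1alpha,25-dihydroxyvitamin D3 for 16 h at 37C; reporter activity was measured as FRET substrate fluorescence after 2 h at room temperature.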

Measured: Potency

Chain of Bile acid receptor (Homo sapiens) (Q96RI1 whole entry, looked up): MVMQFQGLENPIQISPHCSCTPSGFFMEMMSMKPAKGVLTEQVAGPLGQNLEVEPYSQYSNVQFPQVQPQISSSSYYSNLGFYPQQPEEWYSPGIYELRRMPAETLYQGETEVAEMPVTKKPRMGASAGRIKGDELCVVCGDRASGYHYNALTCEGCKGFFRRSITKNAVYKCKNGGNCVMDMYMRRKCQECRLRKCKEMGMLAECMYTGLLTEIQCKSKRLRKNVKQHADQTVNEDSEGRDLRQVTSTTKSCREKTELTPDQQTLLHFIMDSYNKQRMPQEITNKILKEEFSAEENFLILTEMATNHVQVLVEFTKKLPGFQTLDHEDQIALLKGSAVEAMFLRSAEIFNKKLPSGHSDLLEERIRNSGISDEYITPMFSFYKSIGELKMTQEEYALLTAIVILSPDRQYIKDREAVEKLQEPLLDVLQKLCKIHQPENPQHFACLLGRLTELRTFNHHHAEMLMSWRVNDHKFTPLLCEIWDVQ
Chain of Peroxisome proliferator-activated receptor gamma (Homo sapiens) (P37231 whole entry, looked up): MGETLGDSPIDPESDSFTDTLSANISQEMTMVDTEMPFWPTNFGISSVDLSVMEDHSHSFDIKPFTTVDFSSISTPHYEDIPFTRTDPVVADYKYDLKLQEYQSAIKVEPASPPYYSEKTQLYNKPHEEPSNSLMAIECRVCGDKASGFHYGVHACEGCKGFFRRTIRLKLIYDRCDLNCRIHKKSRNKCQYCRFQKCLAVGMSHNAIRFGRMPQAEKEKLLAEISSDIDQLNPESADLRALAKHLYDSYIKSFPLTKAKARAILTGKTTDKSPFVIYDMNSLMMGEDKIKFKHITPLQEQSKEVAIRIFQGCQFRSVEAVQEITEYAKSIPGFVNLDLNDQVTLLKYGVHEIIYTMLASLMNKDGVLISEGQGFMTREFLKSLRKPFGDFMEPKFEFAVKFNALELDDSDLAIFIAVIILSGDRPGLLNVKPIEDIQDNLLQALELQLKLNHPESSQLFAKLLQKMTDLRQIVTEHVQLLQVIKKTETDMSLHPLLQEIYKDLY
Chain of Peroxisome proliferator-activated receptor delta (Homo sapiens) (Q03181 whole entry, looked up): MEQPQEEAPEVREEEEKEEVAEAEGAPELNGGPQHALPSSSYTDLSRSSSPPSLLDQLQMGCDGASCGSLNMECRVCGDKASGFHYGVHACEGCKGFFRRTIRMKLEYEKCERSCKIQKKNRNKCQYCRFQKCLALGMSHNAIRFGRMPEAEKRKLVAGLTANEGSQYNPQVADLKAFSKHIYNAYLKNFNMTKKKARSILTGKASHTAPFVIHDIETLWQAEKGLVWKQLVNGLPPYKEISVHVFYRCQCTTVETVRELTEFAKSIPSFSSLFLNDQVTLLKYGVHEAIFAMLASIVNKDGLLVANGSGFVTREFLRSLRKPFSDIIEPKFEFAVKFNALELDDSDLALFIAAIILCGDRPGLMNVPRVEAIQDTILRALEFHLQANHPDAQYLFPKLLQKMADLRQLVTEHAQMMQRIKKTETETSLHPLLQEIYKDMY
Chain of Aryl hydrocarbon receptor (Homo sapiens) (P35869 whole entry, looked up): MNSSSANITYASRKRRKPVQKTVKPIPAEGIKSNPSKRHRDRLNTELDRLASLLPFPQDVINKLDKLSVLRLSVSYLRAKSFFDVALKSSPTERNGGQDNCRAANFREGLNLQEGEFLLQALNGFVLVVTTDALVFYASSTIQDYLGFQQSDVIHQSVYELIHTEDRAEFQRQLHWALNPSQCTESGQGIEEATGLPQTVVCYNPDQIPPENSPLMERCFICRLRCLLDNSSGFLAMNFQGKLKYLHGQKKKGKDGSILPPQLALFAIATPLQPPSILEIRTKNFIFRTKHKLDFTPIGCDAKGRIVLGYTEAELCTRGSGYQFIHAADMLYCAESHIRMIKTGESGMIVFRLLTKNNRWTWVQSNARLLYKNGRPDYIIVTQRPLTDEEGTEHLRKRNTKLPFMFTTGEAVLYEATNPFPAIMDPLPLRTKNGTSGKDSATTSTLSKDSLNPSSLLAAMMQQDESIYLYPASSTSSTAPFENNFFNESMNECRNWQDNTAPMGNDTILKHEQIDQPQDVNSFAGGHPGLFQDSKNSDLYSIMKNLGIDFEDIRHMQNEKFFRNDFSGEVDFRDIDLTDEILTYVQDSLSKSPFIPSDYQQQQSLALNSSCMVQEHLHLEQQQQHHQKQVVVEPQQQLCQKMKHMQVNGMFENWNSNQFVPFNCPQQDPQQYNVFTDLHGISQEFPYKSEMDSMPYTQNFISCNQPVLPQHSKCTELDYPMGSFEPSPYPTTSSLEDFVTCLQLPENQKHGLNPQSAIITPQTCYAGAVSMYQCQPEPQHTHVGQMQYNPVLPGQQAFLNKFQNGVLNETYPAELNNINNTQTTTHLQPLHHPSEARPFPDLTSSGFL
Chain of Vitamin D3 receptor (Homo sapiens) (P11473 whole entry, looked up): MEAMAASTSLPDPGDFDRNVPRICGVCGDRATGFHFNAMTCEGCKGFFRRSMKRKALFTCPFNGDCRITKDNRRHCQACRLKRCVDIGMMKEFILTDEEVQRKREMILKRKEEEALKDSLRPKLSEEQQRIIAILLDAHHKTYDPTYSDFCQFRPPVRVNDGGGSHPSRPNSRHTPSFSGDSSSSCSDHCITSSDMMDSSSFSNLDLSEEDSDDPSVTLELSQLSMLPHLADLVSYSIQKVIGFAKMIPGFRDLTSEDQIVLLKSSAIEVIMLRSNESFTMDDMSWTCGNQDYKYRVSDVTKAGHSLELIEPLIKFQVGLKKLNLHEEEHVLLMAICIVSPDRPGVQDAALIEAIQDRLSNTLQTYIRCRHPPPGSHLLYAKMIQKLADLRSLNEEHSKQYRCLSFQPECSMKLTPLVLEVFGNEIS

CCCCCCCCCCCCOCCO
not listed: [15] | [16] | [17] | [18] | [19] | [20]
inactive: all other assays above

CC(=O)Nc1cccc(O)c1
not listed: [15] | [16] | [17] | [18] | [19] | [20]
inactive: all other assays above

CCCC(C)=O
not listed: [14] | [19] | [20]
inactive: all other assays above

CCCCC(CC)COC(=O)CCCCC(=O)OCC(CC)CCCC (centres undefined)
not listed: [12] | [14]
inactive: all other assays above

COc1ccc(Nc2ccccc2)c(C)c1
not listed: [12] | [17] | [18] | [19] | [20]
inactive: all other assays above

Cc1cc(C)c(C)cc1C
not listed: [20]
inactive: all other assays above

COc1cc(Cc2cnc(N)nc2N)cc(OC)c1OC
not listed: [14] | [17] | [18]
inactive: all other assays above

CC(C)c1ccc(S(=O)(=O)O)cc1
not listed: [12] | [15] | [16] | [17] | [18] | [19] | [20]
inactive: all other assays above

CCOC(=O)NNc1nncc2ccccc12
not listed: [12] | [13]
inactive: all other assays above

c1ccc2c(c1)ccc1ccccc12
not listed: [14]
inactive: all other assays above

OC[C@H]1O[C@@](CO)(O[C@H]2O[C@H](CO)[C@@H](O)[C@H](O)[C@H]2O)[C@@H](O)[C@@H]1O
not listed: [14] | [19] | [20]
inactive: all other assays above

CCCCCC/C(C=O)=C\c1ccccc1
not listed: [12]
inactive: all other assays above

C=C(C)C(=O)O[C@H]1C[C@@H]2CC[C@@]1(C)C2(C)C
not listed: [17] | [18]
inactive: all other assays above

CCCCCCCCCCCCS
not listed: [17] | [18]
inactive: all other assays above

C[C@H]1C[C@@H]2[C@H]([C@@H](O)C[C@@]3(C)[C@H]2CC[C@]3(O)C(=O)CO)[C@@]2(C)C=CC(=O)C=C12
not listed: [10] | [17] | [18] | [19] | [20]
inactive: all other assays above

CCCCCC1=CCCC1=O
not listed: [12] | [14]
inactive: all other assays above
